Test [1] in a line: ACEA_ER_80hr: ACEA Biosciences xCELLigence Real-Time Cell Analysis on Estrogen Receptor Agonism for Proliferation (AID 2282667; active = hit-call score of the fitted dose curve at least 0.9, where 1 is the maximum). The settings on record: T47D proliferation, impedance (xCELLigence), 80 h. Put shortly: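 Real-time impedance growth kinetics of human T-47D breast cells read 80 h after dosing, gain-of-signal fitted relative to DMSO. Compounds: 1:4 serial series, top final concentration 100 uM, n = 2.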

Test [2] can be described thus: APR_HepG2_CellCycleArrest_24hr: Apredica 24-hour HepG2 Assay for Cell Cycle Arrest (AID 2282905).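 Note: cell cycle arrest scored as ratio of 2N to 4N nuclear DNA content.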 The note with it: imaging, actives raise or lower the signal. Put shortly:
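Readout: Hoechst 33342 nuclear DNA content by high-content fluorescent imaging, six images/well, 20x. Human HepG2 liver cells, 24 hr compound exposure, 0.39–200 uM, final DMSO 0.5% v/v. Gain or loss fitted relative to DMSO baseline.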

Test [3] is described as follows: APR_HepG2_NuclearSize_24hr: Apredica 24-hour HepG2 Assay for Nuclear Size (AID 2282907). The note with it: high-content imaging, actives raise or lower the signal. Put shortly:
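Read-out: nuclear diameter from Hoechst 33342 (2 ug/mL) imaging of fixed HepG2 cells, 20x, six fields/well. Compounds ran at 0.39–200 uM for 24 hr, 0.5% DMSO final. Gain or loss was fitted bidirectionally relative to the DMSO baseline.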

The nature of test [4]: APR_HepG2_CellLoss_24hr: Apredica 24-hour HepG2 Assay for Cell Loss (AID 2282908). The note with it: high-content imaging. Put shortly: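 Read-out: Hoechst 33342-stained nuclei counted by automated fluorescence imaging after formaldehyde fixation and Triton permeabilization. Ten concentrations, 0.39 to 200 uM, duplicate wells, 0.5% DMSO final. Gain or loss of signal fitted relative to DMSO baseline.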

Test [5] is described as follows: APR_HepG2_MitoMembPot_24hr: Apredica 24-hour HepG2 Assay for Mitochondrial Membrane Potential (AID 2282911). The note with it: imaging, actives raise or lower the signal. A digest of the protocol:
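Mitochondrial membrane potential imaged via MitoTracker Red CMXRos (250 nM, 30 min pre-fixation) in fixed HepG2 cells with Hoechst nuclear identification. Ten concentrations 0.39–200 uM, 24 h treatment, 0.5% DMSO; CCCP as positive control.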

Test [6] in a line: APR_HepG2_MitoMass_24hr: Apredica 24-hour HepG2 Assay for Mitochondrial Mass (AID 2282912). The note with it: high-content imaging, actives raise or lower the signal. A digest of the protocol:
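HepG2, 24 hr dosing, 10 concentrations 0.39–200 uM in duplicate, DMSO 0.5% final. MitoTracker Red CMXRos 250 nM, 30 min pre-fix; 3.7% formaldehyde fix. Imaging-based fluorescence intensity; gain/loss fit vs DMSO baseline.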

The nature of test [7]: APR_HepG2_p53Act_24hr: Apredica 24-hour HepG2 Assay for p53 Activation (AID 2282913).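 Note: p53 protein immunofluorescence averaged per cell in HepG2 with Hoechst nuclei.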 The settings on record: high-content imaging, actives raise or lower the signal. Put shortly:
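Fluorescence imaging of formaldehyde-fixed HepG2 cells labelled for p53 and with Hoechst, 24 h after dosing (0.39–200 uM, duplicate wells, 0.5% v/v DMSO). Signal fitted in both directions relative to DMSO.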

The nature of test [8]: APR_HepG2_CellLoss_72hr: Apredica 72-hour HepG2 Assay for Cell Loss (AID 2282915). The note with it: high-content imaging. Put shortly: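 Cell number comes from Hoechst 33342-labelled nuclei, imaged at 20x after 3.7% formaldehyde fixation. Dosing was 0.39–200 uM, ten concentrations in duplicate, 0.5% DMSO final, for 72 h. Bidirectional fit relative to DMSO baseline.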
Test [9] is described as follows: APR_HepG2_P-H2AX_72hr: Apredica 72-hour HepG2 Assay for H2AX Phosphorylation (AID 2282916).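 Note: phospho-histone H2A.x immunostain intensity per cell marking DNA damage.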 The note with it: imaging, actives raise or lower the signal. A digest of the protocol:
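Readout: phospho-H2A.x immunofluorescence (FITC secondary) plus Hoechst nuclear stain, high-content imaging at 20x, six fields/well. HepG2, 72 hr compound exposure, 0.39–200 uM, final DMSO 0.5% v/v. Gain or loss fitted relative to DMSO baseline.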

Test [10] is described as follows: APR_HepG2_MitoticArrest_72hr: Apredica 72-hour HepG2 Assay for Mitotic Arrest (AID 2282918). The settings on record: high-content imaging, actives raise or lower the signal. Put shortly:
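High-content imaging of fixed human HepG2 cells after 72 h compound exposure (0.39–200 uM, duplicates, 0.5% DMSO); mitotic arrest scored from phospho-histone H3 and nuclear Hoechst staining relative to DMSO.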

A short description of test [11]: APR_HepG2_P-H2AX_24hr: Apredica 24-hour HepG2 Assay for H2AX Phosphorylation (AID 2282920). The settings on record: high-content imaging, actives raise or lower the signal. Put shortly:
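High-content imaging of phospho-histone H2A.x immunofluorescence, nuclei counterstained with Hoechst 33342, in fixed HepG2 cells. Compounds ran 0.39–200 uM in duplicate for 24 h, final DMSO 0.5%. Signal change fitted both directions against DMSO.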

Test [12] is described as follows: APR_HepG2_StressKinase_72hr: Apredica 72-hour HepG2 Assay for Stress Kinase (AID 2282921). The note with it: HepG2 stress kinase (phospho-c-Jun) imaging, actives raise or lower the signal. Put shortly:
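Phospho-c-Jun immunofluorescence measured by high-content imaging at 20x, six fields per well; bidirectional curve fitting against DMSO as baseline. Dosing: 0.39–200 uM, 72 h, 0.5% DMSO final.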

The nature of test [13]: APR_HepG2_StressKinase_24hr: Apredica 24-hour HepG2 Assay for Stress Kinase (AID 2282922). The note with it: HepG2 stress kinase (phospho-c-Jun) imaging, actives raise or lower the signal. A digest of the protocol: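 High-content imaging of phospho-c-Jun immunofluorescence in fixed, permeabilized HepG2 cells after 24 h dosing. Ten concentrations, 0.39 to 200 uM, run in duplicate at 0.5% v/v DMSO; gain or loss of signal versus DMSO.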

The nature of test [14]: APR_HepG2_p53Act_72hr: Apredica 72-hour HepG2 Assay for p53 Activation (AID 2282923).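 Note: average cellular p53 protein immunofluorescence intensity in HepG2 cells.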 The note with it: high-content imaging, actives raise or lower the signal. A digest of the protocol:
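Readout: p53 immunofluorescence quantified by automated high-content imaging at 20x, six fields per well, nuclei located via Hoechst. Dosing ran 72 hr over ten concentrations from 0.39 to 200 uM; bidirectional curve fitting against DMSO baseline.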

Test [15] is described as follows: APR_HepG2_NuclearSize_72hr: Apredica 72-hour HepG2 Assay for Nuclear Size (AID 2282925). The settings on record: high-content imaging, actives raise or lower the signal. Put shortly: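 Nuclear size was read by high-content imaging of Hoechst 33342 stain after formaldehyde fixation. Compounds ran 72 h on HepG2 at 0.39 to 200 uM, with final DMSO 0.5% v/v. Curves fitted both directions relative to DMSO control.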

Inconclusive results are not listed. Activity calls are given as the source filed them. Rule for the calls, unless noted: active = hit-call score of the fitted dose curve at least 0.9, where 1 is the maximum; inactive = score below 0.9.

Regarding `CCCCc1ccc(O)cc1`, the AC50 in test [1] is 10.5 µM (active).
With `CCOC(=O)c1ccccc1N`, in test [1], the call was inactive.
`Nc1ccc([N+](=O)[O-])cc1Cl`: the result in test [1] was inactive.
As to `O=S(=O)(F)C(F)(F)C(F)(F)C(F)(F)C(F)(F)C(F)(F)C(F)(F)C(F)(F)C(F)(F)F`, the call in [1] was inactive.
Regarding `O=[N+]([O-])c1cc(Cl)ccc1Cl`, the compound was called inactive in test [1].
Same read-out and setting: the same measure for `O=NN1CCCC1`: “inactive”; for `CC(Cl)CN(C)C` (stereo not given): “inactive”.
In the case of `Clc1ccc(Oc2ccccc2)cc1`, the call in [1] was inactive.
Still for that read-out and setting: the value for `Nc1ccc(Sc2ccc(N)cc2)cc1` was “inactive”; that for `Cc1ccc(C(=O)Cl)cc1` was “inactive”.
As for `CC1(C)CN=C(NN=C(/C=C/c2ccc(C(F)(F)F)cc2)/C=C/c2ccc(C(F)(F)F)cc2)NC1`, in test [1], the AC50 was 0.0563 µM (active).
Turning to `COC(N)=O`, the compound was classed as inactive in [1].
The same measure, in the same setting: the value for `CNC(=O)Oc1ccc(N(C)C)c(C)c1` was “inactive”; that for `O=c1[nH]c2ccccc2c(=O)o1` was “inactive”.
For `O=P1(N(CCCl)CCCl)NCCCO1` (stereo not given), the AC50 in [1] is 3.97 µM (active). The compound was classed as inactive in test [2], in test [3], in test [4], in test [5], in [6] and in test [7]. Besides, the compound was called inactive in [8], in [9], in test [10], in test [11], in [12] and in test [13]. The call in [14] and in test [15] was inactive.
For `c1cc2c3c(cccc3c1)CC2`, the call in [1], in test [2], in test [3], in test [4], in test [5] and in [6] was inactive. Besides, the compound was called inactive in [7], in test [8], in test [9], in [11], in [12] and in [13]. The compound was called inactive in test [14] and in test [15].
As to `OCC1CO1` (stereo not given), the compound was classed as inactive in [1], in test [2], in test [3], in [4], in test [5] and in test [6]. For the same compound, the call in test [7], in test [8], in test [9], in [10], in [11] and in test [12] was inactive. For the same compound, the result in test [13], in test [14] and in test [15] was inactive.
For the compound `O=C(O)C1C(C(=O)O)C2(Cl)C(Cl)=C(Cl)C1(Cl)C2(Cl)Cl` (stereo not given), the call in [1], in test [2], in test [3], in test [4], in test [5] and in [6] was inactive. The compound was called inactive in [7], in test [8], in test [9], in test [11], in [12] and in test [13]. The compound was called inactive in [14] and in test [15].
`CCNc1nc(Cl)nc(NC(C)(C)C)n1`: in test [1], the AC50 was 28 µM (active). Moreover, the compound was classed as inactive in test [2], in test [3], in test [4], in [5], in test [6] and in test [8]. In addition, the call in test [9], in [10], in test [11], in test [12], in test [13] and in [15] was inactive.

For the origin of these results see PubChem BioAssay (EPA / NIEHS).
